In all, about 310,000 compounds went through this assay and about 14,000 (4.5%) showed an effect of 50% or more. The effect is printed as a negative number. The sample holds strong results, similar compounds and a random draw of the others, so the mix is not that of the screen.
Target: human ether-à-go-go-related gene (hERG) potassium channel (human, UniProt Q12809)
Assay: primary screen, population patch clamp on CHO cells stably expressing hERG; higher = less effect of the substance
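Note: peak tail current of the secondary pulse compared with the same well before compound.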

Sequence of human ether-à-go-go-related gene (hERG) potassium channel (Q12809 whole entry, looked up): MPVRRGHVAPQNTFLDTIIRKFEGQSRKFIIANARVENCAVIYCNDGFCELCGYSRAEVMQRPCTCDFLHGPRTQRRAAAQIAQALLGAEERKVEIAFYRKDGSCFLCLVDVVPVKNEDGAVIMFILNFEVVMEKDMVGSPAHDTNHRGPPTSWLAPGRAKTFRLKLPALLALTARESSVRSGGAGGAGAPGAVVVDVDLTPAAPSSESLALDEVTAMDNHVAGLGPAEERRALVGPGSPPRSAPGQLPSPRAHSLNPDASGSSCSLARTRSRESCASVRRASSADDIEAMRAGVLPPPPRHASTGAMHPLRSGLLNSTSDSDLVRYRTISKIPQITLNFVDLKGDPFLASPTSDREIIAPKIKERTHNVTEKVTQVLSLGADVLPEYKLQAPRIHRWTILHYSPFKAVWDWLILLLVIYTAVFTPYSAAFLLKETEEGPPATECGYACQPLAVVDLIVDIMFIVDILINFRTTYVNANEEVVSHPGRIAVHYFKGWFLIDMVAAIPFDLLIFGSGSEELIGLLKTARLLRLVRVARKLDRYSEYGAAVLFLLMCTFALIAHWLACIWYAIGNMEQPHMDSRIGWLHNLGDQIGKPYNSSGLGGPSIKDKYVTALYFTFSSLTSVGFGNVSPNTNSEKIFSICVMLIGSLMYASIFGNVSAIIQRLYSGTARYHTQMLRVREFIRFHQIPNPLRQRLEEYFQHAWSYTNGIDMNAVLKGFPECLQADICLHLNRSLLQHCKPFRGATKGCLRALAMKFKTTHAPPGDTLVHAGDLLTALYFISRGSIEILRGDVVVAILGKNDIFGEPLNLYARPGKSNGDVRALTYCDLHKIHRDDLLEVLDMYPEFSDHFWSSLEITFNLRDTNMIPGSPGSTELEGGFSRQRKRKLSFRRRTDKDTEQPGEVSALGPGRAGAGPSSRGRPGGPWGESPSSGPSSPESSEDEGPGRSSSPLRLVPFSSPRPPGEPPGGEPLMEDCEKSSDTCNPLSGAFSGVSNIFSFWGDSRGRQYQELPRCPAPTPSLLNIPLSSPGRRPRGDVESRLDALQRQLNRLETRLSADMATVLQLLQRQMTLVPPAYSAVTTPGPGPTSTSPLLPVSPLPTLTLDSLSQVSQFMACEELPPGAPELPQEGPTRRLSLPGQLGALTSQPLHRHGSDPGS

SMILES	hERG current change (%, negative = inhibition) at 10uM
Fc1cccc(CNCCc2c[nH]c3ccccc23)c1.O=C(O)C(=O)O	-7.63%
Cc1cc(/C=C2/C(=O)N(C)C(=S)N2C)c(C)n1C1CC1	4.03%
C=CCN(C(=O)CSc1nc2ccsc2c(=O)n1Cc1ccccn1)c1ccccc1	-19.4%
Cc1cc(C)cc(NC(=O)CN2CCc3ccccc3C2)c1	-10.2%
CCN(CC)CCNC(=O)c1cn(CC)c2cc(N3CCN(C(=O)c4ccco4)CC3)c(F)cc2c1=O.Cl	0.131%
COc1ccc(C(CCN2CCN(c3ccccc3)CC2)c2c(OC)cc(OC)c3c(-c4ccccc4)cc(=O)oc23)cc1 (centres unmarked)	-9.55%
CN1CCCN(C(=O)/C=C/c2ccc(Cl)cc2Cl)CC1.Cl	-67%
C=C[C@]1(C)C=C2CCC3[C@](C)(CCC[C@@]3(C)C(=O)O)C2CC1 (some centres unmarked)	13.3%
CC(C)NC(=O)[C@H](CSCc1ccccc1)N1Cc2ccccc2C1=O	-40%
CN(C(=S)NC(=O)/C=C/c1ccc(F)cc1)C1CCCCC1	4.54%
O=C1NC(=O)N(c2ccccc2F)C(=O)/C1=C/c1ccc(Sc2nc3ccccc3[nH]2)o1	-4.03%
CCn1c(SC(C)C(=O)NCC2CCCO2)nc2scc(-c3ccccc3)c2c1=O (centres unmarked)	-28.7%
COc1cc(C)c(CNCCc2c[nH]c3ccccc23)cc1C.O=C(O)C(=O)O	-36.9%
COc1cccc(CNC(=O)CCC2CCCN(C/C=C/c3ccccc3OC)C2)c1 (centres unmarked)	-68.5%
CCCCN(CCCC)CCNC(=O)CN1C(=O)CSc2ccc(S(=O)(=O)N3CCOCC3)cc21	-38.8%
COCCCn1c(SCC(=O)OC2CCCCC2)nnc1-c1ccco1	-56%
CC1=C(C#N)C(NC(=O)C2CC2)(C(F)(F)F)C(=O)N1 (centres unmarked)	-2.06%
C[C@]12CCC(=O)C=C1CCC1C2CC[C@@]2(C)C1CC[C@@]2(O)CC#N (some centres unmarked)	-59.8%
CCCn1c(N)c(N(CCOC)C(=O)c2cc(C)cc(C)c2)c(=O)[nH]c1=O	16.4%
COCCNC(=S)Nc1ccc2nc(N3CCCC3)cc(C)c2c1	-71.6%
CN(C)c1ccc(C(=O)c2ccccc2C(=O)O)c(O)c1	12.7%
CN1CCC(=O)N([C@H](COc2ccccc2)Cc2ccccc2)CC1	-28.5%
COc1ccc(C)cc1N(C(=O)COc1cccc(F)c1)c1nc2ccccc2s1	-27.2%

SMILES	hERG current change (%, negative = inhibition) at 10uM
CCOC(=O)N1CCC(NC(=O)C2CCCN(Cc3nc(-c4ccc(CC)cc4)oc3C)C2)CC1 (centres unmarked)	-71.5%
COc1cc(NC(=O)c2ccccc2)c(OC)cc1NC(=O)CN1C(=O)NC2(CCCCC2)C1=O	-70.3%
CCN(CC)CCCNC(=S)N(Cc1cccnc1)Cc1cc2cccc(C)c2[nH]c1=O	-1.68%
CCN(CC)CCCCCCCCOC(=O)c1cc(OC)c(OC)c(OC)c1.Cl	-50.1%
CC(C)c1nnc(NC(=O)CCS(=O)(=O)c2ccccc2)s1	19.5%
CCOC(=O)CC(NC(=O)c1cc2cccc(OC)c2oc1=O)c1ccc(OC)cc1 (centres unmarked)	-5.76%
CCN(CC)CCOC(=O)C1(c2ccc(OC)c(OC)c2)CCCC1.Cl	-16.9%
COC(=O)C1=C(C)N(CCc2ccccc2)C(=O)/C1=C\c1ccco1	-4.19%
COc1cc2c(cc1OC)CN(C(=S)Nc1ccc(OC(F)F)cc1)CC2	-38.8%
CC(C)CC(=O)N1CCN(Cc2ccc3c(c2)OCO3)CC1	0.479%
COc1cccc(NC(=S)NNC(=O)CCn2cc([N+](=O)[O-])cn2)c1	-2.61%
CSc1ccc(CCNS(=O)(=O)c2c(C)[nH]c(C)c2C(=O)N2CCCCC2)cc1	-15.2%
CN(CCc1ccccn1)C1CCCN(S(=O)(=O)c2ccccc2Cl)C1 (centres unmarked)	-46.5%
CC(=O)N1N=C(c2cccc(NS(C)(=O)=O)c2)CC1c1ccc2c(c1)OCO2 (centres unmarked)	-59.2%
Cn1ccc(NC(=O)c2ccc(Cl)cc2Cl)n1	7.79%
CCCOc1ccc(N2CC(C(=O)Nc3ccccc3C(=O)NCc3ccco3)CC2=O)cc1 (centres unmarked)	-71.5%
COc1cccc(O)c1CN1CCC(n2nccc2NC(=O)c2ccc3c(c2)OCO3)CC1	-24%
COc1ccccc1CCCNC(=O)C1CCC(=O)N(CCc2cccc(F)c2)C1 (centres unmarked)	-19.1%
CCOC(=O)c1cc(C)sc1NC(=O)CN1CCN(C(=O)C2CCCO2)CC1 (centres unmarked)	-31%
Cc1ccc(NC(=O)CSc2nc3ccccc3c(=O)n2Cc2cccs2)cc1	7.4%
O=C(C1CC1)N1CCN(c2ccc(F)cc2)CC1	13%
Clc1ccc(Cn2ncc3c(N4CCCC4)ncnc32)cc1	-56.7%
Cc1ccc(-n2nnnc2SCC(=O)c2c(N)n(CC(C)C)c(=O)n(C)c2=O)cc1	-69.1%

SMILES	hERG current change (%, negative = inhibition) at 10uM
CCOc1ccc2nc(NS(=O)(=O)Cc3ccccc3)sc2c1	9.15%
CCc1ccc(N2C(=O)NC(=O)C(CCc3ccncc3)(CCc3ccncc3)C2=O)cc1	-69.9%
CC(CN1CCN(C/C=C/c2ccccc2)CC1)c1ccccc1.O=C(O)C(=O)O (centres unmarked)	-59.6%
Nc1scc[n+]1Cc1cccc2cccnc12.[Br-]	-12.3%
Cc1ccc(C(=O)N/C(=C\c2ccc(Cl)cc2)C(=O)NCCN2CCOCC2)cc1	-75.1%
COc1ccccc1N(Cc1ccccc1)S(=O)(=O)c1cccc(C(=O)Nc2ccccn2)c1	10.5%
Cl.OC(c1cc(C(F)(F)F)nc2c(C(F)(F)F)cccc12)C1CCCCN1 (centres unmarked)	-12.4%
CCN(CC(=O)NC(C)C)C(=O)[C@@H](NC(=O)c1ccco1)C(C)C	11.5%
CC(C)OC(=O)/C(=C/c1ccc2c(c1)c1ccccc1n2C)NC(=O)c1ccccc1	-1.72%
CCn1nc(C)cc1C(=O)NC1CCCc2c1cnn2-c1cc(F)cc(F)c1 (centres unmarked)	-5.58%
Cc1ccc(NC(=O)[C@@H]2CCCN2S(=O)(=O)c2ccccc2C(F)(F)F)cc1S(=O)(=O)N1CCOCC1	-21.4%
O=C(CCc1ccncc1)NC1CCCc2c1cnn2-c1cc(F)cc(F)c1 (centres unmarked)	-56.5%
Cc1ccc(C(=O)NCCN(C)C)cc1C	7.22%
COC(=O)c1ccc(CN2CCN(CCC(C)C)C(CCO)C2)cc1 (centres unmarked)	-25.7%
O=C(CNC1CCCCC1)N1CCC2(CC1)OCCO2.O=C(O)C(=O)O	21.4%
O=C(Nn1c(-c2ccccc2)nc2ccccc2c1=O)c1ccco1	3.87%
CCCCNC(=O)c1cn(C)c2ccc(S(=O)(=O)N3CCCC3)cc2c1=O	12.6%
Cc1ccc(NS(=O)(=O)c2ccc3oc(=O)ccc3c2)cc1Cl	3.79%
O=C(NCCc1nc2ccccc2[nH]1)c1ccco1	2.94%
CCn1cc(C(=O)NCc2cccnc2)c(=O)c2cc(F)c(N3CCN(C(=O)c4ccco4)CC3)cc21	-37.6%
CN1CCN(C(=O)N2c3ccccc3CCc3ccccc32)CC1	11.9%
COc1ccc(OC)c(N2Cc3ccccc3C2)c1	12%
CC(C)[C@H](NC(=O)NC1CCCc2ccccc21)C(=O)O (some centres unmarked)	-68.2%

SMILES	hERG current change (%, negative = inhibition) at 10uM
N=c1c(S(=O)(=O)c2ccc(Cl)cc2)cc2c(=O)n3ccccc3nc2n1Cc1ccco1	13.1%
COc1ccc(N(C)S(=O)(=O)c2ccc3c(c2)CCC(=O)N3)cc1	-9.5%
O=C(CSCc1ccc(F)cc1)NCc1ccc(F)cc1	-24.7%
CCOc1ccc(S(=O)(=O)Nc2cccc(C(=O)NCC3(N4CCCCC4)CCCCC3)c2)cc1	-71.6%
CCCCC1=CC2=CC(=O)C(C)(OC(=O)CC)C(=O)C2=CN1C1CCCCC1 (centres unmarked)	-38%
NC(=S)Nc1ccc(C(F)(F)F)cc1Cl	0.127%
CC(=O)c1cccc(OCc2cc(C(=O)N(C)C(C)c3ccccn3)no2)c1 (centres unmarked)	-4.32%
Cn1nc(C(=O)NC2CCCCC2)c2c1-c1ccccc1S(=O)(=O)C2	11.7%
OCC[C@H]1C[C@H](O)[C@@H](O)[C@]2(OCCc3ccccc32)O1	2.59%
O=C(Nc1ccc2ccccc2c1)NC1CCS(=O)(=O)C1 (centres unmarked)	6.88%
CCN(CC(=O)Nc1ccc(NC(C)=O)cc1)C(=O)CCCSc1nc2ccccc2[nH]1	-0.716%
Cc1cc(NC(=O)CCN2CCC(C)CC2)ccc1Br.Cl	-57.6%
CN(CC(=O)Nc1cccc(F)c1)C(=O)c1ccccc1CCc1ccccc1	3.08%
CC(C)CNC(=S)NC(=O)c1ccc(Cl)cc1Cl	3.88%
CC(C)Cc1nnc(NC(=O)CCC(=O)N2CCN(c3ccccc3F)CC2)s1	17%
COc1ccc(OCc2csc(N)n2)cc1	39.4%
CCN(c1ccccc1)S(=O)(=O)c1ccc(C(=O)N(CCN(C)C)c2nc3c(F)cc(F)cc3s2)cc1.Cl	-54.7%
CSc1nc2sc(-c3ccccc3)cc2c(=O)n1N	17.4%
CCn1c(SC)nnc1-c1nn(-c2ccccc2)ccc1=O	11.3%
N=c1oc2ccc(Br)cc2cc1C(=O)NCc1ccc(F)cc1	5.37%

Source: publication PMC4336329 (PLoS ONE, 2015)
